ChEMBL document CHEMBL4303097 (2020)
In all, about 1,500 compounds were measured (“Inhibition index”: median about 0.17, highest 2% from about 1.3 on). The sample as a whole holds a higher share of the highest values than the screen did.

The compounds below were run on SARS-CoV-2 (assay: Inhibition of cell viability relative to arbidol control (inhibition index > 1 indicates higher activity) measured by fluorescence (OD590nm) in Vero E6 cells infected with SARS-CoV-2 (strain BavPat1) at MOI 0.002 after 72hrs).
Assay type: functional, Chlorocebus sabaeus, Vero C1008
Work on `CCc1ccc(C(=O)C(C)CN2CCCCC2)cc1.Cl` (stereo not given) yielded an Inhibition index of 1.254. Compound `CC(C)=C/C(C)=N/Nc1nncc2ccccc12` [BUDRALAZINE] has an Inhibition index of 1.549. Compound `CC/C(=C(\c1ccccc1)c1ccc(OCCN(C)C)cc1)c1ccccc1.O=C(O)CC(O)(CC(=O)O)C(=O)O` [TAMOXIFEN CITRATE] has an Inhibition index of -0.1208. `Cl.O=C1CC2(CCCC2)CC(=O)N1CCCCN1CCN(c2ncccn2)CC1` [BUSPIRONE HYDROCHLORIDE] showed an Inhibition index of 1.176. In the case of `Cl.O.O.O=C1CC[C@@]2(O)[C@H]3Cc4ccc(O)c5c4[C@@]2(CCN3CC2CC2)[C@H]1O5`, the Inhibition index is reported as 0.1496. In the case of `Cc1nccn1CC1CCc2c(c3ccccc3n2C)C1=O.Cl` (stereo not given), the Inhibition index is reported as 1.665. In the case of `CCCCc1oc2ccccc2c1C(=O)c1cc(I)c(OCCN(CC)CC)c(I)c1.Cl` [AMIODARONE HYDROCHLORIDE], the Inhibition index is reported as -0.1051. `O=C1Nc2ccc(Cl)cc2[C@@](C#CC2CC2)(C(F)(F)F)O1` [EFAVIRENZ] was tested, and the Inhibition index was -0.107. `COc1cc(C)c(/C=C/C(C)=C/C=C/C(C)=C/C(=O)O)c(C)c1C` [ACITRETIN] gave an Inhibition index of 0.2609. In the case of `CN[C@@H]1[C@@H](O)[C@@H](O[C@@H]2[C@@H](O)[C@H](O[C@H]3O[C@H](CN)CC[C@H]3N)[C@@H](N)C[C@H]2N)OC[C@]1(C)O.CN[C@@H]1[C@@H](O)[C@@H](O[C@@H]2[C@@H](O)[C@H](O[C@H]3O[C@H]([C@@H](C)N)CC[C@H]3N)[C@@H](N)C[C@H]2N)OC[C@]1(C)O.CN[C@@H]1[C@@H](O)[C@@H](O[C@@H]2[C@@H](O)[C@H](O[C@H]3O[C@H]([C@@H](C)NC)CC[C@H]3N)[C@@H](N)C[C@H]2N)OC[C@]1(C)O.O=S(=O)(O)O`, the Inhibition index is reported as 0.01806. `CCCCOc1ccc(C(=O)CCN2CCCCC2)cc1.Cl` [DYCLONINE HYDROCHLORIDE] was tested, and the Inhibition index was 1.119. Work on `CN(C)CCCN1c2ccccc2Sc2ccccc21.Cl` [PROMAZINE HYDROCHLORIDE] yielded an Inhibition index of 1.161. In the case of `O=C(O[C@H]1C[N+]2(CCCOc3ccccc3)CCC1CC2)C(O)(c1cccs1)c1cccs1.[Br-]` [ACLIDINIUM BROMIDE], the Inhibition index is reported as 0.1807. For `C[C@]12CC[C@H]3C(=CCc4cc(O)ccc43)[C@@H]1CCC2=O` [EQUILIN], the Inhibition index was 1.282. `C[C@H](CCc1ccccc1)NC[C@H](O)c1ccc(O)c(C(N)=O)c1` [DILEVALOL] showed an Inhibition index of 1.277. `Cl.O=C(OCC(O)CO)c1ccccc1Nc1ccnc2cc(Cl)ccc12` (stereo not given) showed an Inhibition index of 0.07624. `Cc1cc(O)c(C(=O)N[C@@H](C(=O)N[C@@H]2C(=O)N3C(C(=O)O)=C(CSc4nnnn4C)CS[C@H]23)c2ccc(O)cc2)cn1` [CEFPIRAMIDE] gave an Inhibition index of 0.7171. `CC(C)NNC(=O)c1ccncc1.O=P(O)(O)O` [IPRONIAZID PHOSPHATE] showed an Inhibition index of 0.02671. Compound `CO[C@@H]1[C@@H](O[C@@H]2O[C@H](C)[C@@H](O[C@H]3C[C@@](C)(O)[C@@H](O)[C@H](C)O3)[C@H](N(C)C)[C@H]2O)[C@@H](CC=O)C[C@@H](C)[C@@H](O[C@H]2CC[C@H](N(C)C)[C@@H](C)O2)/C=C/C=C/C[C@@H](C)OC(=O)C[C@H]1OC(C)=O` has an Inhibition index of 1.276. Compound `CN1CCC(=C2c3ccccc3CCc3cccnc32)CC1.O=C(O)/C=C\C(=O)O.O=C(O)/C=C\C(=O)O` [AZATADINE MALEATE] has an Inhibition index of 0.8296. `COc1ccc(C[C@@H]2c3cc(OC)c(OC)cc3CC[N@+]2(C)CCC(=O)OCCCCCOC(=O)CC[N@@+]2(C)CCc3cc(OC)c(OC)cc3[C@H]2Cc2ccc(OC)c(OC)c2)cc1OC.O=S(=O)([O-])c1ccccc1.O=S(=O)([O-])c1ccccc1` [CISATRACURIUM BESYLATE] gave an Inhibition index of 1.338. `C=C[C@H]1CN2CC[C@H]1C[C@H]2[C@H](OC(=O)OCC)c1ccnc2ccc(OC)cc12` [QUININE ETHYLCARBONATE] showed an Inhibition index of 0.6435. For `COCC1=C(C(=O)OC(C)OC(=O)OC(C)C)N2C(=O)[C@@H](NC(=O)/C(=N\OC)c3csc(N)n3)[C@H]2SC1` (stereo not given in full) [CEFPODOXIME PROXETIL], the Inhibition index was 0.5603. `Clc1cc(Cl)c(OCC#CI)cc1Cl` [HALOPROGIN] was tested, and the Inhibition index was -0.09794. For `C#C[C@]1(O)CC[C@H]2[C@@H]3CCC4=CC(=O)CC[C@]4(C)[C@H]3CC[C@@]21C` [ETHISTERONE], the Inhibition index was 0.1353. `CC#C[C@]1(O)CC[C@H]2[C@@H]3CCC4=CC(=O)CCC4=C3[C@@H](c3ccc(N(C)C)cc3)C[C@@]21C` [MIFEPRISTONE] showed an Inhibition index of 0.1807. Work on `CN(C)CCC(c1ccc(Br)cc1)c1ccccn1.O=C(O)/C=C\C(=O)O` (stereo not given) [BROMPHENIRAMINE MALEATE] yielded an Inhibition index of 0.3833. For `C[C@]12CCC3=C4CCC(=O)C=C4CC[C@H]3[C@@H]1CC[C@@]2(O)CC#N` [DIENOGEST], the Inhibition index was 0.1822. For `CC(COc1ccccc1)NC(C)C(O)c1ccc(O)cc1.Cl` (stereo not drawn) [ISOXSUPRINE HYDROCHLORIDE], the Inhibition index was -0.02068. Compound `CCOc1ccc2ccccc2c1C(=O)N[C@@H]1C(=O)N2[C@@H]1SC(C)(C)[C@@H]2C(=O)[O-].O.[Na+]` [NAFCILLIN SODIUM] has an Inhibition index of 0.3633. `CCC(=O)[C@@]1(C)[C@H](C)C[C@H]2[C@@H]3CCC4=CC(=O)C=C[C@]4(C)[C@H]3[C@@H](O)C[C@@]21C` [RIMEXOLONE] showed an Inhibition index of 0.1893. In the case of `COc1ccc(-c2noc(CC(=O)O)c2-c2ccc(OC)cc2)cc1` [MOFEZOLAC], the Inhibition index is reported as 0.1442. In the case of `CC(=O)S[C@@H]1CC2=CC(=O)CC[C@]2(C)[C@H]2CC[C@@]3(C)[C@@H](CC[C@@]34CCC(=O)O4)[C@H]12` [SPIRONOLACTONE], the Inhibition index is reported as 0.4829. Work on `CCCCC(=O)O[C@H]1CC[C@H]2[C@@H]3CCc4cc(O)ccc4[C@H]3CC[C@]12C` [ESTRADIOL VALERATE] yielded an Inhibition index of -0.4279. `C#C[C@]1(O)CC[C@H]2[C@@H]3[C@H](C)CC4=C(CCC(=O)C4)[C@H]3CC[C@@]21C` [TIBOLONE] showed an Inhibition index of 0.3794. For `Cl.Nc1c2c(nc3ccccc13)CCCC2` [TACRINE HYDROCHLORIDE], the Inhibition index was 1.442. For `CCOc1nc2cccc(C(=O)O)c2n1Cc1ccc(-c2ccccc2-c2nnn[nH]2)cc1`, the Inhibition index was 1.166. `CCc1c(C)[nH]c2c1C(=O)C(CN1CCOCC1)CC2.Cl` (stereo not drawn) [MOLINDONE HYDROCHLORIDE] was tested, and the Inhibition index was 0.4807. `C/C(=C(\CCOC(=O)c1ccccc1)SS/C(CCOC(=O)c1ccccc1)=C(\C)N(C=O)Cc1cnc(C)nc1N)N(C=O)Cc1cnc(C)nc1N` was tested, and the Inhibition index was 1.055. `CC(C)NC[C@@H](O)c1ccc(O)c(O)c1.O=C(O)C(O)C(O)C(=O)O` showed an Inhibition index of 0.1733. Work on `CC(C)(CO)[C@@H](O)C(=O)NCCCC(=O)O.CC(C)(CO)[C@@H](O)C(=O)NCCCC(=O)O.[Ca+2]` yielded an Inhibition index of 0.08003. `CC(CCc1ccccc1)NCC(O)c1ccc(O)c(C(N)=O)c1.Cl` (stereo not drawn) [LABETALOL HYDROCHLORIDE] showed an Inhibition index of 0.3584. `C[C@H](O)[C@H](O)[C@H]1CNc2[nH]c(N)nc(=O)c2N1.Cl.Cl` [SAPROPTERIN DIHYDROCHLORIDE] showed an Inhibition index of 0.4022. `C[C@]12Cc3c[nH]nc3C[C@@H]1CC[C@@H]1[C@@H]2CC[C@@]2(C)[C@H]1CC[C@]2(C)O` [STANOZOLOL] was tested, and the Inhibition index was 0.4173. `Nc1nc(/C(=C/CC(=O)O)C(=O)N[C@@H]2C(=O)N3C(C(=O)O)=CCS[C@H]23)cs1` [CEFTIBUTEN] gave an Inhibition index of 0.07268. Work on `C[C@@H](O)[C@H]1C(=O)N2C(C(=O)O)=C(SCCNC=N)C[C@H]12` [IMIPENEM ANHYDROUS] yielded an Inhibition index of 0.0698. Work on `C[C@]12C/C(=C\O)C(=O)C[C@@H]1CC[C@@H]1[C@@H]2CC[C@@]2(C)[C@H]1CC[C@]2(C)O` yielded an Inhibition index of 1.738. `COc1ccc(CC2c3cc(OC)c(OC)cc3CC[N+]2(C)CCC(=O)OCCCCCOC(=O)CC[N+]2(C)CCc3cc(OC)c(OC)cc3C2Cc2ccc(OC)c(OC)c2)cc1OC.O=S(=O)([O-])c1ccccc1.O=S(=O)([O-])c1ccccc1` (stereo not given) [ATRACURIUM BESYLATE] was tested, and the Inhibition index was 0.8693. With `Cc1cc(C2CCCCC2)n(O)c(=O)c1.NCCO` [CICLOPIROX OLAMINE] the Inhibition index was 0.2225. For `CCC(=O)O[C@@H]1CC(=O)O[C@H](C)C/C=C/C=C/[C@H](O)[C@H](C)C[C@H](CC=O)[C@H](O[C@@H]2O[C@H](C)[C@@H](O[C@H]3C[C@@](C)(O)[C@@H](OC(=O)CC)[C@H](C)O3)[C@H](N(C)C)[C@H]2O)[C@H]1OC` [MIDECAMYCIN], the Inhibition index was 0.09553. `O=C([O-])C[C@H](O)C[C@H](O)/C=C/c1c(C2CC2)nc2ccccc2c1-c1ccc(F)cc1.O=C([O-])C[C@H](O)C[C@H](O)/C=C/c1c(C2CC2)nc2ccccc2c1-c1ccc(F)cc1.[Ca+2]` [PITAVASTATIN CALCIUM] was tested, and the Inhibition index was -0.03681. Compound `CC(=O)O.O=C(NCC1CCCCN1)c1cc(OCC(F)(F)F)ccc1OCC(F)(F)F` (stereo not given) [FLECAINIDE ACETATE] has an Inhibition index of 0.049. With `CC(C)NCC(O)c1ccc2ccccc2c1.Cl` (stereo not given) the Inhibition index was 0.8858. `CN1CCN(CCCN2c3ccccc3Sc3ccc(C(F)(F)F)cc32)CC1.Cl.Cl` [TRIFLUOPERAZINE HYDROCHLORIDE] showed an Inhibition index of -0.1697. Compound `CC(C)(C)C(=O)OCOC(=O)[C@@H]1N2C(=O)[C@@H](NC(=O)[C@H](N)c3ccccc3)[C@H]2SC1(C)C` [PIVAMPICILLIN] has an Inhibition index of 0.3125.
